Out of some 400,000 compounds screened, about 13,000 (3.2%) were called active. Entries that show only a call come without a potency. Inconclusive results (about 18%) are left out. The call rests on the fitted dose curve; in most records, active means well fitted cell-killing curve with a large enough effect; inconclusive means small, poorly fitted or top-dose-only effect, or effect the other way; inactive means flat fitted curve, though single readings scatter. The sample as a whole holds a higher share of actives than the screen did.
experiment: qHTS assay for MDR1-selective chemotherapeutics: Primary screen using the drug-selected MDR subline cells KB-V1; conditions: KB-V1 MDR cells viability, CellTiter-Glo, 72 h; series mostly up to 46.1 µM; further: nearly all actives have a fitted effect of over 60% in size
Summary of the method: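 Following 72 h at 37 degrees C with compound, KB-V1 cell viability was read by CellTiter-Glo luminescence, medium being phenol-red-free DMEM plus 10% FBS; concentration-response parameters came from normalized, curve-fitted qHTS data.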
Potency means the concentration at half of the fitted maximal effect.

Compound	Potency
COc1cc(C(=O)Nc2ccc(OCc3cc(=O)n4cc(C)sc4n3)cc2)cc(OC)c1OC	inactive
CC1(C)OC(=O)C2=C(CC(c3ccccc3)OC2CCc2ccccc2)O1 (stereo unspecified)	inactive
O=C(Nc1cccc(Cl)c1)c1csnn1	inactive
COc1ccc(-n2nnnc2-c2nc3ccccc3s2)cc1	inactive
CCc1nc2ccc(C(=O)NCCNC(C)=O)cn2c1N(CC)Cc1cccc(Br)c1	inactive
CC(C)N(C(=O)CN1CCN(S(=O)(=O)c2ccc(Br)s2)CC1)C(C)C	23.1 µM (active)
COc1cc(OC)cc(C(=O)N[C@H](C(=O)NNC(=O)c2ccc(Br)cc2)C(C)C)c1	inactive
O=C(CN1CCCCCC1)Nc1ccc(S(=O)(=O)N2CCCCC2)cc1	inactive
O=C(Nc1ccc2c(c1)[C@@H]1C[C@@H](CC(=O)N3CCCCC3)O[C@@H](CO)[C@@H]1O2)NC1CCCCC1	inactive
CC(=O)c1ccc(Nc2nc(C(N)c3ccccc3)cs2)cc1 (stereo unspecified)	inactive
CN(C)CCNC(=O)c1ccc(-c2cn3c(-c4ccc(Oc5ccccc5)cc4)cnc3cn2)cc1	inactive
CCCCn1nnnc1C1(C)CCC(=O)N1Cc1ccc(OC)c(OC)c1 (stereo unspecified)	inactive
CC(=O)c1ccc(N2CCN(C(=O)c3ccc(Cl)c(S(=O)(=O)NC4CC4)c3)CC2)c(F)c1	inactive
CC1(C)N=C(SCc2ccccc2Cl)c2ccccc2N1	inactive
CSc1ccc(CNC(=O)C2(C)CCCN2C)cc1 (stereo unspecified)	inactive
COc1cc(CN2CCC(C(N)=O)CC2)ccc1OCc1ccccc1	inactive
CN(C)c1ccnc(Nc2ccc(F)cc2)c1C#N	inactive
CCOC(=O)Nc1ccc(NC(=O)OCC)cc1	inactive
CCOc1ccc(C2C(C(=O)NC)=C(C)Nc3nc4ccccc4n32)cc1OC (stereo unspecified)	inactive
CN(CCO)C(=O)c1nc[nH]c1C(=O)N(C)Cc1ccccc1	inactive
Cc1ccccc1-n1nnnc1SCCCC(=O)c1ccc(F)cc1	6.51 µM (active)
C[C@H]1CCC(=O)N([C@H](CSc2ccccc2)Cc2ccccc2)CC1	inactive
Fc1ccc2[nH]c3c(N4CCN(Cc5ccc6c(c5)OCO6)CC4)ncnc3c2c1	9.2 µM (active)
CC1CCCC(C)N1C(=O)COC(=O)c1ccccc1C(=O)c1ccccc1 (stereo unspecified)	inactive
COC(C(=O)Nc1ccc(S(=O)(=O)Nc2ccc(C)c(C)c2)cc1)c1ccccc1 (stereo unspecified)	20.6 µM (active)
CCOC(=O)N1CCN(C(=O)C[C@@H]2C[C@@]3(C(=O)OC)CC(C)(C)CC=C3N(Cc3ccco3)C2=O)CC1	inactive

Compound	Potency
Cc1ccc(OCc2cc(C(=O)N(C)CCc3ccccc3)no2)cc1C	inactive
OC[C@@H]1O[C@H](n2cnc3c(SCc4ccccc4)ncnc32)[C@H](O)[C@H]1O	inactive
COc1cc(OC)cc(C(=O)N[C@H](C(=O)OCC(=O)NC(C)c2ccccc2)C(C)C)c1 (stereo partly specified)	23.1 µM (active)
CCOC(=O)c1ccc(NC(=O)Cn2cnc3cc(C)c(C)cc32)cc1	inactive
O=C1NC(c2cc3c(cc2Cl)OCO3)Oc2ccccc21 (stereo unspecified)	inactive
COc1ccccc1CCNS(=O)(=O)c1cn(C)nc1C	inactive
COc1ccc(S(=O)(=O)N2CCN(C(=O)NC3CCCCC3)CC2)cc1	inactive
CCC(C)NCCOCCOc1ccc(Br)cc1C (stereo unspecified)	20.6 µM (active)
CC(Cc1cccs1)NC(=O)c1cccc(Cl)c1 (stereo unspecified)	inactive
CCOC(=O)[C@]12CCC=C1N(Cc1ccco1)C(=O)[C@H](CC(=O)N1CCSCC1)C2	inactive
CC1C(=O)N(Cc2cn(CC3CCCCC3)nn2)CCS(=O)(=O)N1Cc1ccc(-c2cccc(N(C)C)c2)cc1 (stereo unspecified)	inactive
COc1ccc(CCNC(=O)c2cc3sccc3n2C)cc1OC	20.6 µM (active)
Cc1ccc(C)c(NC(=S)NNC(=O)c2csc(C)c2)c1	18.4 µM (active)
COCCNc1ncnc2c1ncn2[C@H]1CN(CCN2CCOCC2)C[C@@H](CO)O1	inactive
Cc1ccc(C(C(=O)NC2CCCCC2)N(C(=O)c2csnn2)C2CC2)o1 (stereo unspecified)	inactive
Cc1ccccc1Nc1nnc(SCC(=O)c2cc3ccccc3o2)s1	inactive
Fc1ccc2c(c1)C(c1cccnc1)=NNC(c1cccs1)=N2	11.6 µM (active)
O=C(CCNC(=O)c1ccc(Br)cc1)NCC(c1ccco1)N1CCCCC1 (stereo unspecified)	inactive
CC(C)CCNC(=O)c1[nH]c(C(F)(F)F)nc1-c1ccccc1	inactive
COc1cc(OC)cc(C(=O)NCCc2csc3nc(-c4ccccc4F)nn23)c1	inactive
CCOc1ccc(NC(=O)C2CCCN(C(=O)Nc3ccccc3)C2)cc1 (stereo unspecified)	14.6 µM (active)
CCOC(=O)C1(S(=O)(=O)c2ccccc2)CCN(Cc2ccccc2)CC1	16.4 µM (active)
COc1ccc(Cl)cc1NC(=O)CN(C)C(=O)c1cn(-c2ccccc2)nc1-c1cccs1	inactive
COc1ccc(OCC(=O)Nc2cc(C)c(Cl)cc2OC)c([N+](=O)[O-])c1	inactive
COc1ccc(S(=O)(=O)NC(=O)C2(C)CCN2C(=O)COc2ccc(Cl)cc2)cc1 (stereo unspecified)	inactive
Cc1ccc(-c2nc3ccc(Cl)cn3c2Cc2ccccc2)cc1	inactive

Compound	Potency
CCNC(=O)CC1C(=O)N(c2ccc(F)cc2)C(=O)N1Cc1cccs1 (stereo unspecified)	inactive
COc1ccc(CN2C(=O)CC(Cc3ccc(C)cc3)C2=O)cc1OC (stereo unspecified)	18.4 µM (active)
CN1OC[C@@H]2CN(C(=O)C(C)(C)C)[C@H](c3ccc(-n4ccnc4)cc3)C[C@@H]21	inactive
CS(=O)(=O)/C(C#N)=C/c1cccn1S(=O)(=O)c1ccc([N+](=O)[O-])cc1	inactive
COc1cc(C(=O)NNC(=O)c2ccc(S(=O)(=O)N3CCCCC3)cc2)cc(OC)c1OC	inactive
COc1ccccc1CNc1nc(Nc2ccccc2Cl)c2sccc2n1	inactive
COC(=O)c1ccc(C(=O)OC)c(NC(=S)N2CCN(c3cc(Cl)ccc3C)CC2)c1	20.6 µM (active)
CCC(=O)NCc1cc(-c2nn(C)c(=O)c3ccccc23)ccc1OC	inactive
Cc1ccc(NC(=O)CNCc2ccccn2)cc1S(=O)(=O)N(C)C	inactive
Cc1nn(-c2ccccc2)nc1C(=O)OCC(=O)N1CCCCC1C (stereo unspecified)	23.1 µM (active)
CN(Cc1ccccc1)C(=O)CSc1nc2ccccc2[nH]1	inactive
COc1cc(OC)cc(C(=O)NC(C(=O)N2CCC2)C(C)C)c1 (stereo unspecified)	inactive
CCCc1c(-c2ccccc2F)ncn1Cc1ccccc1OC	20.6 µM (active)
CCCN(CC1COc2ccccc2O1)C(=S)Nc1ccc(C)cc1 (stereo unspecified)	inactive
O=c1oc2c(CN3CCCCC3)c(O)ccc2c2c1CCCCC2	5.8 µM (active)
COC(=O)c1ccc2c(=O)n(CCN3CCOCC3)c(SCC(=O)Nc3cccc(OC)c3)nc2c1	inactive
CCCS(=O)(=O)c1c(Nc2ccccc2C)sc(C(=O)c2ccccc2)c1N	inactive
Fc1ccc(N2CCN(Cc3cnc(Oc4ccc(Br)cc4)s3)CC2)cc1	inactive
CCN(CC)Cc1nc2sc(C)c(C)c2c(=O)[nH]1	inactive
CN(CCC#N)c1ccc(C=O)cc1	inactive
CCc1ccccc1OCCSc1nc(-c2cccs2)nc2cc(=O)[nH]n12	inactive
COC(=O)C[C@H]1C[C@@H]2c3cc(N(C)C)ccc3O[C@@H]2[C@H](CO)O1	inactive
CC1(C(=O)Nc2cccc3c2CCCC3)CCN1C(=O)CCc1ccc(Cl)cc1Cl (stereo unspecified)	inactive
Cc1nn(Cc2ccc(Cl)cc2)c(Cl)c1/C=N/NC(=O)c1cccnc1	inactive
c1coc(CNc2ncnc3ccccc23)c1	inactive
COc1ccccc1OCCOc1ccc(/C=N/n2cnnc2)cc1	inactive

Compound	Potency
O=C(CCc1nc2sc3c(c2c(=O)[nH]1)CCCC3)NCC(=O)Nc1ccccc1Br	inactive
O=C(CSc1nc(C2CC2)nc2ccccc12)Nc1cccc(O)c1	inactive
CSCC(NS(=O)(=O)c1ccc(C)cc1)C(=O)O (stereo unspecified)	inactive
O=C(CN1CCc2ccccc2C1)Nc1cccc(S(=O)(=O)N2CCOCC2)c1	18.4 µM (active)
CN(C)c1nc(N)nc(CSc2ccccn2)n1	inactive
Clc1ccccc1SCc1nc2ccccc2[nH]1	20.6 µM (active)
CCN(CC)CCn1c(N)c(S(=O)(=O)c2ccccc2)c2nc3ccccc3nc21	inactive
Cc1cccc(N2CCN(C(=O)c3cccc(S(=O)(=O)N4CCc5ccccc5C4)c3)CC2C)c1 (stereo unspecified)	2.59 µM (active)
Cc1ccc(Cl)cc1N1CCN(C(=O)C2CCC(CNS(=O)(=O)c3cccs3)CC2)CC1 (stereo unspecified)	10.3 µM (active)
O=C(NCc1ccccc1)C1c2ccccc2OCC(=O)N1C1CC1 (stereo unspecified)	inactive
CCC(=O)N1CCc2cc(S(=O)(=O)NC(CC(C)C)C(=O)NCCc3cccc(C)c3)ccc21 (stereo unspecified)	inactive
C[C@@H]1CN([C@@H](C)CO)C(=O)c2cc(Br)cnc2O[C@@H]1CN(C)C(=O)C1CCCCC1	inactive
Cc1cccc(-c2nnc(SC(C)C(=O)Nc3ccccc3)n2C)c1 (stereo unspecified)	inactive
CCc1nc2c(OCc3cccc(OC)c3)cccn2c1N(C)C(=O)C(C)C	inactive
CCn1cc2nc(SCc3cccc(F)c3)n(CCc3ccccc3)c(=O)c2n1	inactive
O=C(NNS(=O)(=O)c1ccc(F)cc1)c1ccc([N+](=O)[O-])cc1Cl	inactive
CCC1(C)Cc2c(sc3nc4n(c(=O)c23)CCCS4)CO1 (stereo unspecified)	inactive
COc1ccc(NC(C)=O)cc1NC(=O)CN1CCN(c2ccc(F)cc2)CC1	inactive
O=C(Cn1c(=O)nc(-c2ccccc2)c2cc(Cl)ccc21)NCc1ccc(Cl)cc1	inactive
O=C(NCCN1CCOCC1)c1ccc2c(c1)N(Cc1ccc(Cl)cc1)CCS2	inactive
Cc1cccc(CC(=O)Nc2cccc(-c3cn4cccnc4n3)c2)c1	inactive
CN(C)C(=O)COC(=O)c1cccc(S(=O)(=O)N2CC3(C)CC2CC(C)(C)C3)c1 (stereo unspecified)	inactive
O=C(CCn1ccc2cc(S(=O)(=O)N3CCCC3)ccc21)NCc1cccc(Cl)c1	inactive

Reference: PubChem BioAssay AID1347076 (National Center for Advancing Translational Sciences (NCATS), 2019)
